Counter-ions that a name gives are not always drawn. ± gives the standard deviation of the averaged measurements.
System: Escherichia coli ATCC BAA-2469
Assay: percent growth inhibition of drug + antibiotic vs DMSO control; higher = more growth inhibition
Conditions: antibiotic (0.125x MIC): ciprofloxacin; 7 µM
Description: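 Prestwick drugs tested at 20 uM and 7 uM with an antibiotic at 0.125x MIC (16 mg/L when MIC >128 mg/L) against E. coli ATCC BAA-2469 (NDM-1) in CAMHB, 384-well plates, duplicate runs. Percent growth inhibition was computed from OD600 (24 h minus 0 h) relative to DMSO wells. Drug + DMSO-only wells are also given. […]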

Row | Compound | percent growth inhibition [%]
1 | O=c1[nH]c(=O)n([C@H]2C[C@H](O)[C@@H](CO)O2)cc1C(F)(F)F [Trifluridine] | 4.99 ± 6.6
2 | Nc1ncn(C2OC(CO)C(O)C2O)c(=O)n1 (stereo not given) [Azacytidine-5] | 99.1 ± 2.6
3 | CC(=O)OC[C@H]1O[C@@H]([S-])[C@H](OC(C)=O)[C@@H](OC(C)=O)[C@@H]1OC(C)=O.CCP(CC)CC.[Au+] [Auranofin] | 9.1 ± 0.77
4 | Nc1nc(O)c2ncn(CCC(CO)CO)c2n1 [Penciclovir] | 7.81 ± 16
5 | CO[C@H]1/C=C/O[C@@]2(C)Oc3c(C)c(O)c4c(O)c(c(/C=N/N5CCN(C)CC5)c(O)c4c3C2=O)NC(=O)/C(C)=C\C=C\[C@H](C)[C@H](O)[C@@H](C)[C@@H](O)[C@@H](C)[C@H](OC(C)=O)[C@@H]1C [Rifampicin] | 13.5 ± 3.6

Same assay, conditions: antibiotic (0.125x MIC): ciprofloxacin; 20 µM

Row | Compound | percent growth inhibition [%]
6 | O=c1[nH]c(=O)n([C@H]2C[C@H](O)[C@@H](CO)O2)cc1C(F)(F)F [Trifluridine] | 25.5 ± 3.5
7 | Nc1ncn(C2OC(CO)C(O)C2O)c(=O)n1 (stereo not given) [Azacytidine-5] | 101 ± 3
8 | CC(=O)OC[C@H]1O[C@@H]([S-])[C@H](OC(C)=O)[C@@H](OC(C)=O)[C@@H]1OC(C)=O.CCP(CC)CC.[Au+] [Auranofin] | 19.5 ± 6.6
9 | Nc1nc(O)c2ncn(CCC(CO)CO)c2n1 [Penciclovir] | -2.9 ± 7.2
10 | CO[C@H]1/C=C/O[C@@]2(C)Oc3c(C)c(O)c4c(O)c(c(/C=N/N5CCN(C)CC5)c(O)c4c3C2=O)NC(=O)/C(C)=C\C=C\[C@H](C)[C@H](O)[C@@H](C)[C@@H](O)[C@@H](C)[C@H](OC(C)=O)[C@@H]1C [Rifampicin] | 101 ± 2.1

Same assay, conditions: antibiotic (0.125x MIC): gentamicin; 7 µM

Row | Compound | percent growth inhibition [%]
11 | O=c1[nH]c(=O)n([C@H]2C[C@H](O)[C@@H](CO)O2)cc1C(F)(F)F [Trifluridine] | 6.11 ± 0.34
12 | CCOC(=O)c1ccc(N)cc1 [Benzocaine] | 0.573 ± 3.1
13 | Cc1cc(/C=C/c2ccc3cc(N(C)C)ccc3[n+]2C)c(C)n1-c1ccccc1 [Pyrvinium pamoate] | 13.6 ± 14
14 | C#C[C@]1(O)CC[C@H]2[C@@H]3CCC4=C(CCC(=O)C4)[C@H]3CC[C@@]21C [Norethynodrel] | 4.39 ± 3.6
15 | O=C(Nc1ccc([N+](=O)[O-])cc1Cl)c1cc(Cl)ccc1O [Niclosamide] | 10.1 ± 2
16 | CO[C@H]1/C=C/O[C@@]2(C)Oc3c(C)c(O)c4c(c3C2=O)C2=NC3(CCN(CC(C)C)CC3)NC2=C(NC(=O)/C(C)=C\C=C\[C@H](C)[C@H](O)[C@@H](C)[C@@H](O)[C@@H](C)[C@H](OC(C)=O)[C@@H]1C)C4=O [Rifabutin] | 86.11 ± 0.8
17 | CC(=O)c1ccc2c(c1)N(CCCN1CCC(CCO)CC1)c1ccccc1S2 [Piperacetazine] | 2.86 ± 2.4
18 | CCN(CC)CCNC(=O)c1cc(Br)c(N)cc1OC [Bromopride] | 1.42 ± 2.4
19 | OCCN1CCN(CCCN2c3ccccc3Sc3ccc(C(F)(F)F)cc32)CC1 [Fluphenazine dihydrochloride] | 1.67 ± 0.74
20 | COc1cc(C(=O)NCc2ccc(OCCN(C)C)cc2)cc(OC)c1OC [Trimethobenzamide hydrochloride] | 0.833 ± 1.4
21 | COc1ccccc1OCC(O)CO (stereo not given) [Guaifenesin] | 2.34 ± 2.3
22 | COc1cc(NS(=O)(=O)c2ccc(N)cc2)nc(OC)n1 [Sulfadimethoxine] | 1.55 ± 1.5

Same assay, conditions: antibiotic (0.125x MIC): gentamicin; 20 µM

Row | Compound | percent growth inhibition [%]
23 | Cc1c(OCC(F)(F)F)ccnc1C[S+]([O-])c1nc2ccccc2[nH]1 (stereo not given) [Lansoprazole] | 12.5 ± 18
24 | CO[C@H]1/C=C/O[C@@]2(C)Oc3c(C)c(O)c4c(c3C2=O)C2=NC3(CCN(CC(C)C)CC3)NC2=C(NC(=O)/C(C)=C\C=C\[C@H](C)[C@H](O)[C@@H](C)[C@@H](O)[C@@H](C)[C@H](OC(C)=O)[C@@H]1C)C4=O [Rifabutin] | 114 ± 20
25 | Clc1cccc(Cl)c1NC1=NCCN1 [Clonidine hydrochloride] | -0.49 ± 2.6

Same assay, conditions: antibiotic (0.125x MIC): meropenem; 7 µM

Row | Compound | percent growth inhibition [%]
26 | CS(=O)(=O)c1ccc([C@@H](O)[C@@H](CO)NC(=O)C(Cl)Cl)cc1 [Thiamphenicol] | 7.39 ± 2.1
27 | Cc1cc(N)c2ccccc2[n+]1CCCCCCCCCC[n+]1c(C)cc(N)c2ccccc21 [Dequalinium dichloride] | -1.34 ± 1.8
28 | Cc1cc(/C=C/c2ccc3cc(N(C)C)ccc3[n+]2C)c(C)n1-c1ccccc1 [Pyrvinium pamoate] | 11.6 ± 17
29 | Nc1nc(=S)c2ncn([C@@H]3O[C@H](CO)[C@@H](O)[C@H]3O)c2[nH]1 [Thioguanosine] | 34.2 ± 1.9
30 | CC(=O)OC[C@H]1O[C@@H]([S-])[C@H](OC(C)=O)[C@@H](OC(C)=O)[C@@H]1OC(C)=O.CCP(CC)CC.[Au+] [Auranofin] | 7.8 ± 5.3
31 | CO[C@H]1/C=C/O[C@@]2(C)Oc3c(C)c(O)c4c(c3C2=O)C2=NC3(CCN(CC(C)C)CC3)NC2=C(NC(=O)/C(C)=C\C=C\[C@H](C)[C@H](O)[C@@H](C)[C@@H](O)[C@@H](C)[C@H](OC(C)=O)[C@@H]1C)C4=O [Rifabutin] | 97.8 ± 1.9
32 | Nc1c2ccccc2nc2ccccc12 [Aminacrine] | 13.7 ± 12
33 | COc1ccccc1OCC(O)CO (stereo not given) [Guaifenesin] | -4.21 ± 1.2

Same assay, conditions: antibiotic (0.125x MIC): meropenem; 20 µM

Row | Compound | percent growth inhibition [%]
34 | CS(=O)(=O)c1ccc([C@@H](O)[C@@H](CO)NC(=O)C(Cl)Cl)cc1 [Thiamphenicol] | 30.4 ± 14
35 | Cc1cc(N)c2ccccc2[n+]1CCCCCCCCCC[n+]1c(C)cc(N)c2ccccc21 [Dequalinium dichloride] | 34.5 ± 0.8
36 | Cc1cc(/C=C/c2ccc3cc(N(C)C)ccc3[n+]2C)c(C)n1-c1ccccc1 [Pyrvinium pamoate] | 18 ± 14
37 | Nc1nc(=S)c2ncn([C@@H]3O[C@H](CO)[C@@H](O)[C@H]3O)c2[nH]1 [Thioguanosine] | 81.6 ± 9.8
38 | CC(=O)OC[C@H]1O[C@@H]([S-])[C@H](OC(C)=O)[C@@H](OC(C)=O)[C@@H]1OC(C)=O.CCP(CC)CC.[Au+] [Auranofin] | 19.3 ± 14
39 | CO[C@H]1/C=C/O[C@@]2(C)Oc3c(C)c(O)c4c(c3C2=O)C2=NC3(CCN(CC(C)C)CC3)NC2=C(NC(=O)/C(C)=C\C=C\[C@H](C)[C@H](O)[C@@H](C)[C@@H](O)[C@@H](C)[C@H](OC(C)=O)[C@@H]1C)C4=O [Rifabutin] | 111 ± 12
40 | Nc1c2ccccc2nc2ccccc12 [Aminacrine] | 40.9 ± 17

Reference: the supplement of paper PMC6658780
